# Results from PubChem BioAssay (Tox21).
# The source made the active and inactive calls. A call without a number means that no potency is given here. Unless noted, calls come from the whole dose curve.
# Key:
# [1] = molecular target: Acetylcholinesterase (Homo sapiens) (UniProt P22303); assay: Acetylcholinesterase (AChE) small molecule antagonists: enzyme-based qHTS assay (AID 1347397); conditions: Potency: AChE enzyme activity inhibition; outcome: AChE enzyme activity inhibition; note: nearly all actives have a fitted effect of over 55% in size; note: potency is the fitted concentration of half-maximal effect
# Outline: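 Colorimetric DTNB read-out of thiocholine released from acetylthiocholine by recombinant human AChE (50 mU/mL as dispensed). Compounds were preincubated 30 min at RT before substrate/DTNB addition, with a 10 min RT reaction.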
# [2] = molecular target: Acetylcholinesterase (Homo sapiens) (UniProt P22303); assay: Acetylcholinesterase (AChE) small molecule antagonists: fluorescence cell-based qHTS assay (AID 1347398); conditions: Potency: AChE activity; outcome: AChE activity; note: nearly all actives have a fitted effect of over 50% in size
# Outline: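 SH-SY5Y, 2,000 cells/well, attached overnight; cmpd 30 min 37 C; acetylthiocholine/Thiolite Green cocktail 40 min RT; fluorescence Ex/Em 490/520 nm.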
# [3] = molecular target: Acetylcholinesterase (Homo sapiens) (UniProt P22303); assay: Acetylcholinesterase (AChE) small molecule antagonists: enzyme-based qHTS assay with human liver microsomes (AID 1347399); conditions: Potency: qHTS inhibition; outcome: qHTS inhibition; note: nearly all actives have a fitted effect of over 60% in size
# Outline: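 Recombinant human AChE (50 mU/mL in the enzyme mix) and human liver microsomes (0.25 mg/mL final) were preincubated with compound and NADPH (0.25 mg/mL final) for 30 min at 37 C. Acetylthiocholine/DTNB was then added; thiocholine was read colorimetrically after 10 min at room temperature.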
# [4] = qHTS assay for small molecule agonists of the p53 signaling pathway - cell viability (AID 651633); note: potency is the fitted concentration of half-maximal effect; nearly all actives have a fitted effect of over 30% in size
# Outline: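 p53RE-bla cells were treated with compound for 16 hours at 37 C. Cytotoxicity was then measured as CellTiter-Glo luminescence after 30 min at room temperature.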
# [5] = qHTS assay for small molecules that induce genotoxicity in human embryonic kidney cells expressing luciferase-tagged ATAD5 - cell viability (AID 651634); note: potency is the fitted concentration of half-maximal effect; nearly all actives have a fitted effect of over 25% in size
# Outline: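 Here HEK293T cells with the ATAD5 luciferase reporter are incubated with test compounds for 15.5 hr, and cytotoxicity is then gauged by measuring protease activity in live cells using fluorescence.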
# [6] = qHTS assay for small molecule disruptors of the mitochondrial membrane potential - cell viability (AID 720634);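 note: human HepG2 liver cancer cells; series mostly up to about 83 µM; nearly all actives have a fitted effect of over 20% in size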
# Outline: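 Viability of HepG2 cells is scored from ATP content by luminescence; cells are exposed to compound for 1 hr at 37 C and 5% CO2, then dosed with m-MPI dye before the CellTiter-Glo reagent.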
# [7] = qHTS assay for small molecule disruptors of the mitochondrial membrane potential (AID 720635; active = well fitted curve in the direction sought with a large enough effect in the repeat runs; inconclusive = weak or mixed curves; inactive = no such curve, though single readings can be large; an effect the other way counts as inactive or inconclusive; note: potency is the fitted concentration of half-maximal effect)
# Outline: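 HepG2 cells exposed to compound 1 hr at 37C, then Mito-MPS dye 30 min. Ratio read of aggregate (540/590 nm) versus monomer (490/535 nm) fluorescence.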
# [8] = qHTS assay to test for compound auto fluorescence at 590 nm (red) in HepG2 cells (AID 720674; active = well fitted curve in the direction sought with a large enough effect in the repeat runs; inconclusive = weak or mixed curves; inactive = no such curve, though single readings can be large; an effect the other way counts as inactive or inconclusive)
# Outline: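 HepG2 cells, 2,000 per well in MEM with 10% FBS, attached overnight at 37 C, then got 23 nL compound or DMSO. After 1 hr at 37 C, 5% CO2, red fluorescence was read at 540/590 nm against Rose Bengal sodium as reference.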
# [9] = qHTS assay to test for compound auto fluorescence at 535 nm (green) in HepG2 cells (AID 720675; active = well fitted curve in the direction sought with a large enough effect in the repeat runs; inconclusive = weak or mixed curves; inactive = no such curve, though single readings can be large; an effect the other way counts as inactive or inconclusive)
# [10] = qHTS assay to test for compound auto fluorescence at 590 nm (red) in HEK293 cells (AID 720679; active = well fitted curve in the direction sought with a large enough effect in the repeat runs; inconclusive = weak or mixed curves; inactive = no such curve, though single readings can be large; an effect the other way counts as inactive or inconclusive)
# Outline: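 Intensity at 540nm excitation and 590nm emission is reported as Rose Bengal sodium-equivalent autofluorescence. Measurements followed overnight exposure (37C, 5% CO2) of HEK293 cells, 2,000 per well, to 23 nL compound.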
# [11] = qHTS assay to test for compound auto fluorescence at 535 nm (green) in HEK293 cells (AID 720680; active = well fitted curve in the direction sought with a large enough effect in the repeat runs; inconclusive = weak or mixed curves; inactive = no such curve, though single readings can be large; an effect the other way counts as inactive or inconclusive)
# [12] = qHTS assay to test for compound auto fluorescence at 460 nm (blue) in HEK293 cell free culture (AID 720681; active = well fitted curve in the direction sought with a large enough effect in the repeat runs; inconclusive = weak or mixed curves; inactive = no such curve, though single readings can be large; an effect the other way counts as inactive or inconclusive)
# Outline: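 Compounds were added to cell-free DMEM with 10% FBS and fluorescence read directly. The blue channel used 405 nm excitation and 460 nm emission, with triamterene as the reference fluorophore.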
# [13] = qHTS assay to test for compound auto fluorescence at 535 nm (green) in HEK293 cell free culture (AID 720682; active = well fitted curve in the direction sought with a large enough effect in the repeat runs; inconclusive = weak or mixed curves; inactive = no such curve, though single readings can be large; an effect the other way counts as inactive or inconclusive)
# Outline: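 Green-channel intensity (Ex/Em 485/535 nm) was recorded from compound-treated wells containing only DMEM with 10% FBS. Fluorescein provided the equivalency standard.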
# [14] = qHTS assay to test for compound auto fluorescence at 590 nm (red) in HEK293 cell free culture (AID 720683; active = well fitted curve in the direction sought with a large enough effect in the repeat runs; inconclusive = weak or mixed curves; inactive = no such curve, though single readings can be large; an effect the other way counts as inactive or inconclusive)
# Outline: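 Cell-free wells of DMEM with 10% FBS received compound, and intrinsic fluorescence was read at excitation/emission 540/590 nm. Values expressed as equivalence to Rose Bengal sodium.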
# [15] = qHTS assay to test for compound auto fluorescence at 590 nm (red) in HepG2 cell free culture (AID 720684; active = well fitted curve in the direction sought with a large enough effect in the repeat runs; inconclusive = weak or mixed curves; inactive = no such curve, though single readings can be large; an effect the other way counts as inactive or inconclusive)
# Outline: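 Rose Bengal sodium served as the reference for red signal. Test compounds were dispensed into serum-containing MEM (10% FBS) without cells, and plates were read at 540/590 nm.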
# [16] = qHTS assay to test for compound auto fluorescence at 460 nm (blue) in HepG2 cell free culture (AID 720685; active = well fitted curve in the direction sought with a large enough effect in the repeat runs; inconclusive = weak or mixed curves; inactive = no such curve, though single readings can be large; an effect the other way counts as inactive or inconclusive)
# Outline: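 Cell-free plates of MEM plus 10% FBS received 23 nL compound or DMSO vehicle; blue-channel (405/460 nm) intensity scored against triamterene as reference fluorophore.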
# [17] = qHTS assay to test for compound auto fluorescence at 535 nm (green) in HepG2 cell free culture (AID 720686; active = well fitted curve in the direction sought with a large enough effect in the repeat runs; inconclusive = weak or mixed curves; inactive = no such curve, though single readings can be large; an effect the other way counts as inactive or inconclusive)
# [18] = qHTS assay to test for compound auto fluorescence at 460 nm (blue) in HepG2 cells (AID 720687; active = well fitted curve in the direction sought with a large enough effect in the repeat runs; inconclusive = weak or mixed curves; inactive = no such curve, though single readings can be large; an effect the other way counts as inactive or inconclusive)
# Outline: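 HepG2 cells in MEM with 10% FBS, attached overnight at 37 C, were exposed to compound or DMSO for 1 hr at 37 C, 5% CO2. Blue fluorescence was read at 405/460 nm, with triamterene as reference fluorophore.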
# [19] = qHTS assay to identify small molecule antagonists of the glucocorticoid receptor (GR) signaling pathway - cell viability counter screen (AID 720693; active = well fitted curve in the direction sought with a large enough effect in the repeat runs; inconclusive = weak or mixed curves; inactive = no such curve, though single readings can be large; an effect the other way counts as inactive or inconclusive; note: potency is the fitted concentration of half-maximal effect; nearly all actives have a fitted effect of over 55% in size)
# [20] = qHTS assay to identify small molecule antagonists of the androgen receptor (AR) signaling pathway - cell viability counter screen (AID 743033; active = well fitted curve in the direction sought with a large enough effect in the repeat runs; inconclusive = weak or mixed curves; inactive = no such curve, though single readings can be large; an effect the other way counts as inactive or inconclusive; note: potency is the fitted concentration of half-maximal effect; nearly all actives have a fitted effect of over 45% in size)
# [21] = molecular target: Androgen receptor (Homo sapiens) (UniProt P10275); assay: qHTS assay to identify small molecule agonists of the androgen receptor (AR) signaling pathway using the MDA cell line (AID 743040; active = well fitted curve in the direction sought with a large enough effect in the repeat runs; inconclusive = weak or mixed curves; inactive = no such curve, though single readings can be large; an effect the other way counts as inactive or inconclusive; note: nearly all actives have a fitted effect of over 20% in size)
# Outline: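 Luciferase read-out, ONE-Glo, 30 min RT. Cells: MDA-kb2 AR-luc, MMTV promoter with AR and GR response elements. Compound exposure 16 h, 37C, 0% CO2, after 5 h pre-incubation. qHTS agonist mode.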
# [22] = qHTS assay to identify small molecule antagonists of the androgen receptor (AR) signaling pathway using the MDA cell line - cell viability counter screen (AID 743041; active = well fitted curve in the direction sought with a large enough effect in the repeat runs; inconclusive = weak or mixed curves; inactive = no such curve, though single readings can be large; an effect the other way counts as inactive or inconclusive; note: potency is the fitted concentration of half-maximal effect; nearly all actives have a fitted effect of over 45% in size)
# Outline: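 Cytotoxicity counter screen: MDA-kb2 AR-luc cells, compound + R1881, 16 h, 37C, 0% CO2; CellTiter-Fluor added at 15.5 h, fluorescence read after 30 min.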
# [23] = molecular target: Androgen receptor (Homo sapiens) (UniProt P10275); assay: qHTS assay to identify small molecule antagonists of the androgen receptor (AR) signaling pathway using the MDA cell line (AID 743042; active = well fitted curve in the direction sought with a large enough effect in the repeat runs; inconclusive = weak or mixed curves; inactive = no such curve, though single readings can be large; an effect the other way counts as inactive or inconclusive; note: potency is the fitted concentration of half-maximal effect; nearly all actives have a fitted effect of over 55% in size)
# Outline: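 MDA-kb2 breast carcinoma cells carrying MMTV-luciferase (AR/GR responsive) were co-treated with compounds and the agonist R1881 for 16 h at 37C. Inhibition read as ONE-Glo luminescence; CellTiter-Fluor fluorescence measured in parallel for cytotoxicity.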
# [24] = qHTS assay to identify small molecule antagonists of the thyroid receptor (TR) signaling pathway - cell viability counter screen (AID 743064; active = well fitted curve in the direction sought with a large enough effect in the repeat runs; inconclusive = weak or mixed curves; inactive = no such curve, though single readings can be large; an effect the other way counts as inactive or inconclusive; note: potency is the fitted concentration of half-maximal effect; nearly all actives have a fitted effect of over 50% in size)
# Outline: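 In rat pituitary GH3.TRE-Luc reporter cells co-exposed to compound and 1 nM T3 for 23.5 h, cytotoxicity was assessed with CellTiter-Fluor in the same wells, read by fluorescence.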
# [25] = qHTS assay to identify small molecule antagonists of the thyroid receptor (TR) signaling pathway (AID 743065; active = well fitted curve in the direction sought with a large enough effect in the repeat runs; inconclusive = weak or mixed curves; inactive = no such curve, though single readings can be large; an effect the other way counts as inactive or inconclusive; note: potency is the fitted concentration of half-maximal effect; nearly all actives have a fitted effect of over 55% in size)
# Outline: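 GH3.TRE-Luc rat pituitary cells (two TREs driving luciferase) were dosed with compound, then stimulated with 1 nM T3 (final) for 23.5 h at 37 C. ONE-Glo luminescence was the read-out, with CellTiter-Fluor fluorescence as the cytotoxicity counter-screen.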
# [26] = qHTS assay to identify small molecule antagonists of the estrogen receptor alpha (ER-alpha) signaling pathway - cell viability counter screen (AID 743074);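 note: HEK293 cells carrying ER-alpha-UAS-bla reporter stimulated with 17beta-estradiol; potency is the fitted concentration of half-maximal effect; nearly all actives have a fitted effect of over 45% in size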
# [27] = molecular target: Estrogen receptor (Homo sapiens) (UniProt P03372); assay: qHTS assay to identify small molecule agonists of the estrogen receptor alpha (ER-alpha) signaling pathway (AID 743075);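 note: HEK293 GripTite cells with ER-alpha and UAS-driven beta-lactamase reporter; potency is the fitted concentration of half-maximal effect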
# [28] = molecular target: Aryl hydrocarbon receptor (Homo sapiens) (UniProt P35869); assay: qHTS assay to identify small molecule that activate the aryl hydrocarbon receptor (AhR) signaling pathway (AID 743085; active = well fitted curve in the direction sought with a large enough effect in the repeat runs; inconclusive = weak or mixed curves; inactive = no such curve, though single readings can be large; an effect the other way counts as inactive or inconclusive;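 note: HG2L7.5c1 human HepG2 liver cells with stably integrated DRE-driven firefly reporter; series mostly up to about 70 µM; nearly all actives have a fitted effect of over 15% in size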)
# Outline: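 AhR agonist activity is inferred from enhanced light output of a DRE-controlled firefly luciferase reporter in HepG2 cells, measured with ONE-Glo following 24 h treatment at 37C.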
# [29] = qHTS assay to identify small molecule that activate the aryl hydrocarbon receptor (AhR) signaling pathway - cell viability counter screen (AID 743086; active = well fitted curve in the direction sought with a large enough effect in the repeat runs; inconclusive = weak or mixed curves; inactive = no such curve, though single readings can be large; an effect the other way counts as inactive or inconclusive; note: potency is the fitted concentration of half-maximal effect; nearly all actives have a fitted effect of over 45% in size)
# Outline: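 HepG2-AhR-luc (HG2L7.5c1) cells, 4000/well, treated 24 h at 37 C with compound; viability measured as CellTiter-Fluor fluorescence after 30 min in the same wells as the luciferase read.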
# Sequence of Acetylcholinesterase (Homo sapiens) (P22303 whole entry, looked up): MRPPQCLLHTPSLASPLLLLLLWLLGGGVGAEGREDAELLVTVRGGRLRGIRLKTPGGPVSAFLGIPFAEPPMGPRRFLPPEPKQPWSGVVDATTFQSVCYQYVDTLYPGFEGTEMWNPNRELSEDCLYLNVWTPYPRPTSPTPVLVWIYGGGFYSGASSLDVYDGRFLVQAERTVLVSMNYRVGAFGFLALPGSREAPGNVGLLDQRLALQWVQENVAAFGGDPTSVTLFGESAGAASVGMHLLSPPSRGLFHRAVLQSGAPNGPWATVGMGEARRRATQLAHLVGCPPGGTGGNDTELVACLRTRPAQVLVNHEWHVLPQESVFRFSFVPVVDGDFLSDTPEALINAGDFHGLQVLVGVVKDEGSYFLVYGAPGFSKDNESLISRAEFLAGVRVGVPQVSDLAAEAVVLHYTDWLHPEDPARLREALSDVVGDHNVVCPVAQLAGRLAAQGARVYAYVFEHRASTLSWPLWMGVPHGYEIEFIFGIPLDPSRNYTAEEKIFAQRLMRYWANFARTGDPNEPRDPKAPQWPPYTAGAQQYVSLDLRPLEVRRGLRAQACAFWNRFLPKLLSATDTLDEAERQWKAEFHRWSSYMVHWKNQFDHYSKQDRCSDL
# Sequence of Androgen receptor (Homo sapiens) (P10275 whole entry, looked up): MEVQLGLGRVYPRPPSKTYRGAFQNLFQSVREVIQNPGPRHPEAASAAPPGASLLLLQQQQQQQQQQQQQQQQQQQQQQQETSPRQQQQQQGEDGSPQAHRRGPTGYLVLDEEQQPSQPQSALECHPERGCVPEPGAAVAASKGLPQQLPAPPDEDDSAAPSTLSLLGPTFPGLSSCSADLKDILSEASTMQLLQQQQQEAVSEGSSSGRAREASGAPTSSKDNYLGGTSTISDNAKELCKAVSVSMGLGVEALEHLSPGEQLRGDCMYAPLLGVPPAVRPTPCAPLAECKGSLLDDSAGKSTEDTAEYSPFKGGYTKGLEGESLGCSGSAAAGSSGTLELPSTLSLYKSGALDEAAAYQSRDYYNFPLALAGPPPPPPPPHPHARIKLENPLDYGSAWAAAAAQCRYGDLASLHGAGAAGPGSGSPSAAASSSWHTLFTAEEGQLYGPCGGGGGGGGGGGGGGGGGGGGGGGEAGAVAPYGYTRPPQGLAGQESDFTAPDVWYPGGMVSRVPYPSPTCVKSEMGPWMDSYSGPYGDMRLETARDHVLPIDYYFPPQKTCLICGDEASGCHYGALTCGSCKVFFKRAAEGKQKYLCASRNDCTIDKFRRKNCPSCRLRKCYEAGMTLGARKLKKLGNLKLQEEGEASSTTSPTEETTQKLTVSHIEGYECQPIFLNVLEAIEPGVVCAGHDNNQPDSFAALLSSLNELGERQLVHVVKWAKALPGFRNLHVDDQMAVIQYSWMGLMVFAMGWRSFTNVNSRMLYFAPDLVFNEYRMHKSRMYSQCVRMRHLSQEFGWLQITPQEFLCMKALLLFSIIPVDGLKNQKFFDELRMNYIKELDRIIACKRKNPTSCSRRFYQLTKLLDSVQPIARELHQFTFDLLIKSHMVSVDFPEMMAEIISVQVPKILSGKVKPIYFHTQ
# Sequence of Estrogen receptor (Homo sapiens) (P03372 whole entry, looked up): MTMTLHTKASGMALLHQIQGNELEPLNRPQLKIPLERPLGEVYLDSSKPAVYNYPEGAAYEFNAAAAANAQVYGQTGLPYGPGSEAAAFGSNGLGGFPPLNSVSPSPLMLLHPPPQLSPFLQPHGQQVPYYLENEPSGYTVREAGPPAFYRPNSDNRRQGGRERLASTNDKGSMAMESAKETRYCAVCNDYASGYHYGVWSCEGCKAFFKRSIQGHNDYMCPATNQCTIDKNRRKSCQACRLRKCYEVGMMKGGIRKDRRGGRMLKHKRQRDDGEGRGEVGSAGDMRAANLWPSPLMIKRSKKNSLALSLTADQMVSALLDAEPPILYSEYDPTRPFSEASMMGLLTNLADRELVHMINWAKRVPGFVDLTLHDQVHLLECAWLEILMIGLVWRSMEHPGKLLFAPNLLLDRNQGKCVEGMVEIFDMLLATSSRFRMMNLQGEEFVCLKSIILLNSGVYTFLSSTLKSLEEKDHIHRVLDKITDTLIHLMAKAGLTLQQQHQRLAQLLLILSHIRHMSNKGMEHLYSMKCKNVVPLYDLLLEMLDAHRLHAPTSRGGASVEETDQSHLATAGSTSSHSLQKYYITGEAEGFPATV
# Sequence of Aryl hydrocarbon receptor (Homo sapiens) (P35869 whole entry, looked up): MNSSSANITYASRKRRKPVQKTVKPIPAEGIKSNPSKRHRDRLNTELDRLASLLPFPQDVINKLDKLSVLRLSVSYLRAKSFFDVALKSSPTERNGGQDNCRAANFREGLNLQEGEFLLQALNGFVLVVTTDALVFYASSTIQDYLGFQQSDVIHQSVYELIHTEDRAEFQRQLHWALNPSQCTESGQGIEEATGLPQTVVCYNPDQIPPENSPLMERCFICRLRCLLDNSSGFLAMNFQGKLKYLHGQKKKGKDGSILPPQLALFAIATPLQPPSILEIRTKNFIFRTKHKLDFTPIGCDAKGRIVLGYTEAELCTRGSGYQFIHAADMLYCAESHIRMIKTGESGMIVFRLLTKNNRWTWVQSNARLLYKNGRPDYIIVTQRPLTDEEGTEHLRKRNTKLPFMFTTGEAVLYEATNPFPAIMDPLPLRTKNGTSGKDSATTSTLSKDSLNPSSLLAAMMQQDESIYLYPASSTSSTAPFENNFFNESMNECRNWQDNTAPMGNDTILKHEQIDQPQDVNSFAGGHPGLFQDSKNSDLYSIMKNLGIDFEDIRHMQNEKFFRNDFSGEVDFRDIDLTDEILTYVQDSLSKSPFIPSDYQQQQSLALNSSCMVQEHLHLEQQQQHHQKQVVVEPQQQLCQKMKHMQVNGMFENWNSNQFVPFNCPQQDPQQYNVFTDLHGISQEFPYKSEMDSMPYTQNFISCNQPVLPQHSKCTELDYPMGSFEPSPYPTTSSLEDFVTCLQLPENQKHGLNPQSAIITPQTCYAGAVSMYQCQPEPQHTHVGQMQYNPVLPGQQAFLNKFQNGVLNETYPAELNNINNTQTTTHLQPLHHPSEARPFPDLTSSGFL
structure (smiles),measurement,setting,value
c1ccc2cc3ccccc3cc2c1,Potency,[1],inactive
same,Potency,[2],inactive
same,Potency,[3],inactive
O=C(O)C1(C(=O)O)CCC1.[NH2-].[NH2-].[Pt+2],Potency,[1],21.9 µM (active)
same,Potency,[2],inactive
same,Potency,[3],inactive
COC(=O)[C@]12CCC(C)(C)C[C@H]1[C@H]1C(=O)C=C3[C@@]4(C)C=C(C#N)C(=O)C(C)(C)[C@@H]4CC[C@@]3(C)[C@]1(C)CC2,Potency,[4],1.33 µM (active)
same,Potency,[5],2.98 µM (active)
same,Potency,[6],inactive
same,Potency,[7],3.76 µM (active)
same,outcome,[8],inactive
same,Potency,[9],inactive
same,outcome,[10],inactive
same,Potency,[11],inactive
same,Potency,[12],inactive
same,Potency,[13],inactive
same,outcome,[14],inactive
same,outcome,[15],inactive
same,Potency,[16],inactive
same,Potency,[17],inactive
same,Potency,[18],inactive
same,Potency,[19],1.07 µM (active)
same,Potency,[20],4.25 µM (active)
same,Potency,[21],inactive
same,Potency,[22],6.68 µM (active)
same,Potency,[23],2.37 µM (active)
same,Potency,[24],1.68 µM (active)
same,Potency,[25],0.473 µM (active)
same,Potency,[26],3.38 µM (active)
same,Potency,[27],3.01 µM [inconclusive] (active)
same,Potency,[28],inactive
same,Potency,[29],3.76 µM (active)
O=c1oc(=O)c2cc3c(=O)oc(=O)c3cc12,Potency,[1],inactive
same,Potency,[2],inactive
same,Potency,[3],inactive
O=C(O)c1ccc(C(=O)O)cc1,Potency,[1],inactive
same,Potency,[2],inactive
same,Potency,[3],inactive
